What was measured:
Assay in all cases: PBM binding z-score (relative to random genomic background probes); higher = stronger binding; sequences stand for … in GC…GCGATTGACAGCGTAGAATGAAGG
[1] = tested on: FXR:RXRa (NR concentration 270 nM, RXRa partner concentration 90 nM)
Method in brief: (§1)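 Antibodies against each partner of ligand-free nuclear receptor dimers (one per run) detected binding on custom Agilent 4×180K protein-binding microarrays after 1 h incubation. The double-stranded probes had 34-nt variable regions carrying direct-repeat seeds, single-nucleotide variants, half-site ablations and random human genomic background sequences. Binding z-scores, from regression-normalized fluorescence, use the random background probes as reference.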

[2] = tested on: LXRa:RXRa (NR concentration 270 nM, RXRa partner concentration 90 nM)
Method in brief: as §1

[3] = tested on: LXRa homodimer (NR concentration 270 nM)
Method in brief: as §1

[4] = tested on: LXRb:RXRa (NR concentration 270 nM, RXRa partner concentration 90 nM)
Method in brief: as §1

[5] = tested on: LXRb homodimer (NR concentration 270 nM)
Method in brief: as §1

[6] = tested on: PPARa:RXRa (NR concentration 270 nM, RXRa partner concentration 90 nM)
Method in brief: as §1

[7] = tested on: PPARg:RXRa (NR concentration 180 nM, RXRa partner concentration 90 nM)
Method in brief: as §1

[8] = tested on: PPARg:RXRa 270nM:90nM, anti-RXR (NR concentration 270 nM, RXRa partner concentration 90 nM)
Method in brief: as §1

[9] = tested on: PPARg:RXRa 30nM:10nM, anti-RXR (NR concentration 30 nM, RXRa partner concentration 10 nM)
Method in brief: as §1

[10] = tested on: PPARg:RXRa 90nM:30nM, anti-RXR (NR concentration 90 nM, RXRa partner concentration 30 nM)
Method in brief: as §1

[11] = tested on: PPARg:RXRa DBDmut IVT, anti-RXR (DBD mutation: RXRa K156A/R161A, NR concentration 270 nM, RXRa partner concentration 90 nM)
Method in brief: as §1

[12] = tested on: PPARg:RXRa IVT, anti-PPARg (NR concentration 270 nM, RXRa partner concentration 90 nM)
Method in brief: as §1

[13] = tested on: PPARg DBDmut:RXRa IVT, anti-PPARg (DBD mutation: PPARg1 K132A/R137A, NR concentration 270 nM, RXRa partner concentration 90 nM)
Method in brief: as §1

[14] = tested on: PPARg DBDmut IVT, anti-PPARg (DBD mutation: PPARg1 K132A/R137A, NR concentration 270 nM)
Method in brief: as §1

[15] = tested on: PPARg homodimer (NR concentration 180 nM)
Method in brief: as §1

[16] = tested on: PXR:RXRa (NR concentration 270 nM, RXRa partner concentration 90 nM)
Method in brief: as §1

[17] = tested on: PXR homodimer (NR concentration 270 nM)
Method in brief: as §1

[18] = tested on: RARa:RXR (NR concentration 270 nM, RXRa partner concentration 90 nM)
Method in brief: as §1

[19] = tested on: RARa homodimer (NR concentration 270 nM)
Method in brief: as §1

[20] = tested on: RARb:RXRa (NR concentration 270 nM, RXRa partner concentration 90 nM)
Method in brief: as §1

Row | Sequence | PBM binding z-score [1] | PBM binding z-score [2] | PBM binding z-score [3] | PBM binding z-score [4] | PBM binding z-score [5] | PBM binding z-score [6] | PBM binding z-score [7] | PBM binding z-score [8] | PBM binding z-score [9] | PBM binding z-score [10] | PBM binding z-score [11] | PBM binding z-score [12] | PBM binding z-score [13] | PBM binding z-score [14] | PBM binding z-score [15] | PBM binding z-score [16] | PBM binding z-score [17] | PBM binding z-score [18] | PBM binding z-score [19] | PBM binding z-score [20]
1 | CAACCTAGGTCAAGAGGTCAAAGTCCGCTTCCCG | 6.93 | 6.34 | 6.16 | 5.73 | 1.82 | 5.97 | 7.35 | 6.76 | 3.67 | 5.86 | 4.75 | 5.45 | 0.0311 | -0.16 | 5.72 | 6.26 | 2.37 | 7.74 | 2.15 | 5.42
2 | CGTCCTAGGTCAGAGAGGTCAGTGAATGCCGAGT | 3.96 | 3.93 | 2.32 | 3.09 | -0.0595 | 3.75 | 2.04 | 3.12 | 0.277 | 1.95 | 2.86 | 3.03 | -0.901 | -1.15 | 5.14 | 4.85 | 8.52 | 4.68 | 2.45 | 4.4
3 | ATATGTAGGTTATCGGATCATTCAGTTTGCGCAT | 0.778 | 1.32 | 0.544 | 0.974 | 0.803 | 3.32 | 4.5 | 4.3 | 2.14 | 3.56 | 7.18 | 6.73 | 2.24 | 2.07 | 1.46 | 0.908 | 0.884 | 1.05 | 1.48 | 0.993
4 | TCGAATAGGTTAGGGGCATTCAGAATGGCGTCGA | 0.35 | 0.807 | -0.0676 | 1.26 | 0.0688 | 1.49 | 0.443 | 2.13 | 2.93 | 2.56 | 1.9 | 0.68 | -0.275 | -0.57 | 0.452 | 0.695 | 0.0158 | 0.806 | 0.0673 | 1.5
5 | CCTAGTTGGTCAGGACGTCACACACCGGATATGA | -0.0966 | 0.0885 | 0.373 | -0.0236 | 0.306 | -0.286 | 0.962 | 0.0606 | -0.177 | 0.147 | 0.48 | 0.458 | 0.41 | 0.0179 | 0.77 | -0.123 | 0.484 | -0.000234 | 1.44 | 0.721
6 | TCGAGTAGGTTACCAATGGGGCATCCAGCTTTCT | -0.0343 | 1.12 | -0.623 | 0.546 | -1.16 | 1.27 | 0.366 | 1.12 | 1.25 | 1.19 | 3.43 | 2.56 | -0.589 | -0.544 | -0.353 | -0.193 | -0.691 | 0.352 | -1.07 | 1.03
7 | ACTATCAGTTGACTTAGGGCAACCGATACGACGC | 0.0979 | 0.0623 | 0.0822 | -0.0416 | 0.543 | 0.113 | 0.908 | 0.0453 | 0.141 | 0.385 | -0.371 | 0.386 | 0.456 | 0.545 | 0.231 | -0.0461 | 0.241 | 0.465 | 0.08 | 0.877
8 | CCTTACGCGTCACTCCAGGTTATAGCATCGGAGT | 1.11 | 4.05 | 1.55 | 1.36 | 0.803 | 0.54 | 0.559 | -0.0823 | -0.223 | -0.192 | 0.0955 | 0.368 | 0.286 | 1 | 1.16 | 0.484 | 0.825 | 0.345 | 0.837 | 0.333
9 | CAAACTAGATCACAGAGGTCAAAGTCCGTGCGTA | 4.82 | 5.45 | 6.08 | 5.22 | 2.14 | 5.26 | 4.26 | 4.86 | 2.01 | 4.09 | 3.96 | 4.36 | 1 | 1.1 | 4.38 | 5.76 | 2.93 | 6.13 | 2.65 | 4.05
10 | CGTCCATGGTCAGAGAGGTCAGTGAATGCCGAGT | 1.59 | 1.68 | 0.897 | 1.84 | -0.375 | 2.51 | 0.301 | 0.981 | -0.535 | 0.219 | 0.536 | 0.857 | -0.938 | -0.643 | 1.93 | 3.11 | 1.73 | 2.87 | 0.23 | 3.52
11 | CGAACTAGGTCAGAATAGGACAGTGAAGGATGAT | 1.39 | 0.992 | -0.0335 | 0.45 | -0.693 | 3.02 | 5.03 | 4.31 | 1.81 | 3.36 | 6.67 | 6.96 | 2.83 | 1.87 | 0.535 | 0.652 | 0.356 | 1.01 | 0.988 | 2.73
12 | CGTCCAAGGTCATAGGAAGTCAGTGAAGACAGAT | 6.83 | 5.5 | 1.21 | 3.9 | 0.55 | 5.43 | 4.4 | 4.99 | 1.57 | 3.64 | 3.11 | 3.4 | 0.667 | -0.147 | 2.75 | 3.99 | 0.915 | 4.28 | 0.466 | 4.81
13 | CATACAGGGTCAGCTTGGCCAGAGTAGGGACGGC | 4.12 | 2.73 | -0.212 | 1.86 | 0.138 | 4.1 | 2.78 | 2.88 | 0.385 | 1.57 | 1.04 | 2.5 | 0.91 | 0.462 | 1.09 | 2.01 | -0.3 | 2.93 | 0.544 | 3.99
14 | GGAACGAGGGCAAATTGATAGCAGAGTTTGATGG | 0.902 | 0.348 | -0.101 | 0.452 | -0.144 | 1.73 | 1.16 | 0.944 | 0.134 | 0.629 | 3.46 | 2.68 | 0.618 | -0.23 | 0.358 | 0.625 | 0.703 | 0.402 | -0.436 | 2.23
15 | CGAACTAGGTCATTGACAGGACAGTGATTAGTAA | 4.44 | 3.04 | 0.786 | 2 | -0.0597 | 4.69 | 7.36 | 6.17 | 3.71 | 6.08 | 8.18 | 8.17 | 4.22 | 2.86 | 1.7 | 1.91 | 0.608 | 2.36 | 0.564 | 3.62

Reference: the supplement of paper PMC6555819
